According to ChEMBL document CHEMBL3433997, “St. Jude Leishmania screening dataset” (2016):

target: Hexose transporter 1 (Plasmodium falciparum) (UniProt O97467); experiment: ST_JUDE_LEISH: Cytotoxicity at 2uM final concentration against transgenic Leishmania Mexicana promastigotes LmPfHT that are glucose transport deficient and complemented with the Plasmodium falciparum hexose transporter. Activity is measured by DNA content using SYBR green in vitro; format: functional

SMILES | inhibition
Clc1ccc2c(Cl)c(CNCCCNc3nc4ccccc4[nH]3)[nH]c2c1 | 0.94%
CCN(CC)CCOc1ccc(N(Cc2ccc(C(C)(C)C)cc2)C(=O)c2ccc(Cc3ccccc3)cc2)cc1OC | 14.8%
O=S(=O)(Nc1cccc(CCN2CCC(N3CCCCC3)CC2)c1)c1ccc2c(c1)OCCO2 | 4.23%
N#Cc1ccc2c(c1)CCN(CCC1CCC(NC(=O)Nc3ccnc4ccccc34)CC1)C2 (stereo not given) | 3.39%
COc1ccc(N2CCN(CCc3ccc(NC(=O)c4ccc([N+](=O)[O-])cc4)cc3)CC2)c(OC)c1 | 6.72%
CC(=O)Nc1ncc(C(=O)Nc2cccc(-c3ccc(-c4nc5cccc(C)c5[nH]4)cc3)c2)s1 | 0.54%
O=C(Cc1ccccc1)NC(CCN1CCC(O)(c2cccc(C(F)(F)F)c2)CC1)c1ccc(Cl)c(Cl)c1 (stereo not given) | 1.61%
c1ccc(COc2ccccc2COc2ccccc2-c2ccc3cccnc3n2)cc1 | -0.32%
CN(C)CCCOc1ccc(CN2CC[C@H](NC(=O)c3ccc(Cl)c(Cl)c3)C2)cc1Br | 0.94%
Cc1cccc2c1NC(=O)/C2=N/NC(=S)N(C)C | 4.53%
C[C@H](NC(=O)c1c(CN2CCC(N3CCCCC3)CC2)c(-c2ccccc2)nc2cc(O)ccc12)C1CCCCC1 | 4.06%
Cc1cc(NCCC(=O)NCc2cccc(F)c2)nc(NCCc2ccc(F)cc2)n1 | 3.24%
Cc1cccc2nc(-c3ccc(-c4ccc(CN5CCOCC5)cc4)cc3)[nH]c12 | 3.46%
Cc1[nH]c(C)c(-c2ccc(OCCCCSc3ccncc3)cc2)c(=O)c1Br | 6.45%
CC(=O)N/N=C/[C@H](CCc1ccccc1)NC(=O)[C@H](CC(C)C)NC(=O)c1ccc(OCCN2CCOCC2)cc1 | 6.88%
Brc1cc2c(cc1C=NNc1nc(=Nc3ccccc3)[nH]c(=Nc3ccccc3)[nH]1)OCO2 | 3.42%
O=C(/C=C/c1ccc2ccccc2c1)NCC1(c2ccc(-c3ccccc3)cc2)CCOCC1 | 2.55%
CCN(CC)CCN(Cc1ccc(-c2ccc(C(F)(F)F)cc2)cc1)C(=O)Cn1c(SCc2ccc(F)c(F)c2F)nc(=O)c2c1CCC2 | 4.02%
COc1ccc2ncc(F)c(CCN3C4CCC3CC(NCc3cc5c(cn3)OCS5)C4)c2n1 (stereo not given) | 41.5%
CCOC(=O)CC[C@H](NC(=O)c1ccc(NS(=O)(=O)c2ccc(-c3cnc(N)[nH]c3=O)cc2)cc1)C(=O)OCC | 5.08%

SMILES | inhibition
COc1cccc(CNC(=O)NC2CCN(c3ccnc(Nc4ccc(F)cc4)n3)C2)c1 (stereo not given) | -0.35%
c1cc(C2=NC3CCCCC3N2)ccc1OCCCOc1ccc(C2=NC3CCCCC3N2)cc1 (stereo not given) | 6.74%
NC1CCN(Cc2ccc(-c3cccc(-c4nc5ccccc5[nH]4)c3)cc2)C1 (stereo not given) | 5.29%
O=C(Nc1cccc(-c2ccc(-c3nc4ccccc4[nH]3)cc2)c1)c1cnn2cccnc12 | -0.45%
COc1ccc(N2CCN(CCCOc3ccc(NC(=O)c4cc(Cl)cc(Cl)c4)cc3)CC2)c(OC)c1 | 5.97%
O=C(Nc1ccccc1C(F)(F)F)Nc1nn(Cc2c(F)cccc2Cl)cc1Br | 4.7%
CCCCN(CCCC)CCC(O)C(=Cc1ccc(Cl)cc1Cl)c1ccc(C(F)(F)F)cc1N (stereo not given) | 0.65%
COc1ccc(N(c2nc(-c3cc(Cl)ccc3Cl)cs2)C2CCNC2)cc1 (stereo not given) | 4.65%
CN(C(=O)c1ccc(Br)cc1)c1ccccc1[N+](=O)[O-] | -1.07%
CCCCCCCN(Cc1ccc(OC(C)(C)C(=O)OCC)cc1)C(=O)Nc1ccc(Cl)cc1OCC | 0.95%
COc1ccccc1C1CCN(C2CCC(NC(=O)/C=C/c3ccc(C(F)(F)F)cc3)CC2)CC1 (stereo not given) | 2.17%
O[C@H]1[C@H](OCc2ccc(-c3ccccc3)cc2)CC[C@@H]1N1CCCCC1 | 1.54%
CC1CN(c2ncc(-c3ccc(CNC4Cc5ccccc5C4)cc3)cn2)CC(C)N1 (stereo not given) | 2.64%
CC(C)(C)c1ccc(-c2cc3c(ccc4nc(N)nc(N)c43)[nH]2)cc1 | 1.64%
Cc1nc2ccccc2c(=O)n1NCc1ccc(Cl)c(Cl)c1 | -1.58%
COc1ccc(C=Cc2cc(=N)c3ccccc3[nH]2)cc1 | 2.77%
CN(C)CC(=O)Nc1cccc(Nc2nccc(NCC(O)c3ccccc3)n2)c1 (stereo not given) | 0.33%
Fc1ccc(COc2ccc(Nc3ncnc4ccc(I)cc34)cc2Cl)cc1 | 5.02%
COC(=O)C(Cc1ccccc1)C(CSCc1ccc(OC)cc1)C(=O)N[C@@H](C(=O)OC(C)(C)C)c1ccc(C(C)(C)C)cc1 (stereo not given in full) | 4.41%
O=C(CCNc1ccnc(NCCc2ccc(F)cc2)n1)Nc1ccccc1 | 4.56%

target: Glucose transporter (Leishmania mexicana) (UniProt O61059); experiment: ST_JUDE_LEISH: Cytotoxicity at 2uM final concentration against transgenic Leishmania Mexicana promastigotes LmGT2 that are glucose transport deficient and complemented with the L. Mexicana glucose transporter 2. Activity is measured by DNA content using SYBR green in vitro; format: functional

SMILES | inhibition
Clc1ccc2c(Cl)c(CNCCCNc3nc4ccccc4[nH]3)[nH]c2c1 | 1.14%
CCN(CC)CCOc1ccc(N(Cc2ccc(C(C)(C)C)cc2)C(=O)c2ccc(Cc3ccccc3)cc2)cc1OC | 13.1%
O=S(=O)(Nc1cccc(CCN2CCC(N3CCCCC3)CC2)c1)c1ccc2c(c1)OCCO2 | 8.66%
N#Cc1ccc2c(c1)CCN(CCC1CCC(NC(=O)Nc3ccnc4ccccc34)CC1)C2 (stereo not given) | 1.75%
COc1ccc(N2CCN(CCc3ccc(NC(=O)c4ccc([N+](=O)[O-])cc4)cc3)CC2)c(OC)c1 | 6.07%
CC(=O)Nc1ncc(C(=O)Nc2cccc(-c3ccc(-c4nc5cccc(C)c5[nH]4)cc3)c2)s1 | 0.54%
O=C(Cc1ccccc1)NC(CCN1CCC(O)(c2cccc(C(F)(F)F)c2)CC1)c1ccc(Cl)c(Cl)c1 (stereo not given) | 0.53%
c1ccc(COc2ccccc2COc2ccccc2-c2ccc3cccnc3n2)cc1 | 5.87%
CN(C)CCCOc1ccc(CN2CC[C@H](NC(=O)c3ccc(Cl)c(Cl)c3)C2)cc1Br | 0.53%
Cc1cccc2c1NC(=O)/C2=N/NC(=S)N(C)C | 2.09%
C[C@H](NC(=O)c1c(CN2CCC(N3CCCCC3)CC2)c(-c2ccccc2)nc2cc(O)ccc12)C1CCCCC1 | 3.03%
Cc1cc(NCCC(=O)NCc2cccc(F)c2)nc(NCCc2ccc(F)cc2)n1 | 3.7%
Cc1cccc2nc(-c3ccc(-c4ccc(CN5CCOCC5)cc4)cc3)[nH]c12 | 2.61%
Cc1[nH]c(C)c(-c2ccc(OCCCCSc3ccncc3)cc2)c(=O)c1Br | 8.94%
CC(=O)N/N=C/[C@H](CCc1ccccc1)NC(=O)[C@H](CC(C)C)NC(=O)c1ccc(OCCN2CCOCC2)cc1 | 3.05%
Brc1cc2c(cc1C=NNc1nc(=Nc3ccccc3)[nH]c(=Nc3ccccc3)[nH]1)OCO2 | -2.12%
O=C(/C=C/c1ccc2ccccc2c1)NCC1(c2ccc(-c3ccccc3)cc2)CCOCC1 | 3.08%
CCN(CC)CCN(Cc1ccc(-c2ccc(C(F)(F)F)cc2)cc1)C(=O)Cn1c(SCc2ccc(F)c(F)c2F)nc(=O)c2c1CCC2 | 3.4%
COc1ccc2ncc(F)c(CCN3C4CCC3CC(NCc3cc5c(cn3)OCS5)C4)c2n1 (stereo not given) | 64.1%
CCOC(=O)CC[C@H](NC(=O)c1ccc(NS(=O)(=O)c2ccc(-c3cnc(N)[nH]c3=O)cc2)cc1)C(=O)OCC | 4.7%

SMILES | inhibition
COc1cccc(CNC(=O)NC2CCN(c3ccnc(Nc4ccc(F)cc4)n3)C2)c1 (stereo not given) | -1.51%
c1cc(C2=NC3CCCCC3N2)ccc1OCCCOc1ccc(C2=NC3CCCCC3N2)cc1 (stereo not given) | 1.12%
NC1CCN(Cc2ccc(-c3cccc(-c4nc5ccccc5[nH]4)c3)cc2)C1 (stereo not given) | 5.76%
O=C(Nc1cccc(-c2ccc(-c3nc4ccccc4[nH]3)cc2)c1)c1cnn2cccnc12 | -0.33%
COc1ccc(N2CCN(CCCOc3ccc(NC(=O)c4cc(Cl)cc(Cl)c4)cc3)CC2)c(OC)c1 | 6.22%
O=C(Nc1ccccc1C(F)(F)F)Nc1nn(Cc2c(F)cccc2Cl)cc1Br | 3.18%
CCCCN(CCCC)CCC(O)C(=Cc1ccc(Cl)cc1Cl)c1ccc(C(F)(F)F)cc1N (stereo not given) | 0.7%
COc1ccc(N(c2nc(-c3cc(Cl)ccc3Cl)cs2)C2CCNC2)cc1 (stereo not given) | 1.24%
CN(C(=O)c1ccc(Br)cc1)c1ccccc1[N+](=O)[O-] | -2.57%
CCCCCCCN(Cc1ccc(OC(C)(C)C(=O)OCC)cc1)C(=O)Nc1ccc(Cl)cc1OCC | 3.11%
COc1ccccc1C1CCN(C2CCC(NC(=O)/C=C/c3ccc(C(F)(F)F)cc3)CC2)CC1 (stereo not given) | 2.85%
O[C@H]1[C@H](OCc2ccc(-c3ccccc3)cc2)CC[C@@H]1N1CCCCC1 | 8.6%
CC1CN(c2ncc(-c3ccc(CNC4Cc5ccccc5C4)cc3)cn2)CC(C)N1 (stereo not given) | 0.64%
CC(C)(C)c1ccc(-c2cc3c(ccc4nc(N)nc(N)c43)[nH]2)cc1 | -0.3%
Cc1nc2ccccc2c(=O)n1NCc1ccc(Cl)c(Cl)c1 | 0.11%
COc1ccc(C=Cc2cc(=N)c3ccccc3[nH]2)cc1 | 0.89%
CN(C)CC(=O)Nc1cccc(Nc2nccc(NCC(O)c3ccccc3)n2)c1 (stereo not given) | -0.94%
Fc1ccc(COc2ccc(Nc3ncnc4ccc(I)cc34)cc2Cl)cc1 | 1.83%
COC(=O)C(Cc1ccccc1)C(CSCc1ccc(OC)cc1)C(=O)N[C@@H](C(=O)OC(C)(C)C)c1ccc(C(C)(C)C)cc1 (stereo not given in full) | 5.18%
O=C(CCNc1ccnc(NCCc2ccc(F)cc2)n1)Nc1ccccc1 | 3.24%
